Most compounds without a hit are left out; they make up all but 1.6% or so of the library.
ABCB6 inh 2: inhibitors of human ABC transporter ABCB6 | hit rate 0.19% among 360,000 | K562-ABCB6 porphyrin accumulation, flow cytometry, 1 h; stronger effect = lower value | fluorescence ratio to DMSO, % at 10 µM;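 active means fluorescence ratio to DMSO below 75%, the collection mean minus 3 SD; inconclusive means too few cells collected in the well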;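 further: signal is porphyrin accumulated inside mitochondria; 100% equals median channel fluorescence of DMSO control wells; lower ratio means ABCB6 inhibition with less porphyrin fluorescence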
N-glyco inh: blocks N-linked glycosylation in D54 reporter cells | D54 ERlucT glycosylation luciferase reporter, 24 h; percent of 100 nM tunicamycin response | AID 588692 | reporter increase, % at 12.5 µM | hit rate 0.23% among 360,000;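 active means mean luciferase reporter signal, scaled so untreated is 0 and the glycosylation-blocking control 100, at or above a set limit in every replicate; inconclusive means mean reaches the limit but not every replicate does; inactive means mean below the limit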;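 further: luciferase carries N-glycosylation sites so blocking glycosylation raises the light; 0% = median of neutral control wells and 100% = median of 100 nM tunicamycin wells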
Myeloid diff MLP: promotes myeloid progenitor differentiation | ER-HoxA9 myeloid progenitors, lysozyme-GFP differentiation, flow cytometry | calls only at 10 µM | hit rate 1% among 360,000 | AID 624256;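 active means normalized GFP-positive differentiation at or above the plate's own cutoff, the solvent-only control mean plus 3 SD; inconclusive means no clear call, values can overlap the other calls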;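 further: cells exposed to compound for four days before flow analysis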
Vif inh: HIV Vif inhibition; AID 602346; HEK293T cells, Vif self-association by quenched fluorescence, imaging, 24 h; hit rate 0.35% among 340,000; inhibition, % at 7.49 µM; in the data active means inhibition above about 50%, passing the limit was not always enough; inconclusive means no clear call, values can overlap the other calls; inactive means below about 31%
RAD54 branch: blocks human RAD54 Holliday junction branch migration | Q92698 | FAM/BHQ fluorescence | inhibition, % at 10.4 µM | hit rate 0.14% among 360,000 | AID 602329;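 active means mean normalized replicate activity at least 40 and at least half of replicates scoring 40 or more; inconclusive means only one of the two criteria met; inactive means mean below 40 and under half of replicates reaching 40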;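 further: 0% = median of neutral control wells and 100% = median of positive control wells; inhibitors cause a drop in the FAM fluorescence signal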
Target sequence (Q92698 whole entry, looked up): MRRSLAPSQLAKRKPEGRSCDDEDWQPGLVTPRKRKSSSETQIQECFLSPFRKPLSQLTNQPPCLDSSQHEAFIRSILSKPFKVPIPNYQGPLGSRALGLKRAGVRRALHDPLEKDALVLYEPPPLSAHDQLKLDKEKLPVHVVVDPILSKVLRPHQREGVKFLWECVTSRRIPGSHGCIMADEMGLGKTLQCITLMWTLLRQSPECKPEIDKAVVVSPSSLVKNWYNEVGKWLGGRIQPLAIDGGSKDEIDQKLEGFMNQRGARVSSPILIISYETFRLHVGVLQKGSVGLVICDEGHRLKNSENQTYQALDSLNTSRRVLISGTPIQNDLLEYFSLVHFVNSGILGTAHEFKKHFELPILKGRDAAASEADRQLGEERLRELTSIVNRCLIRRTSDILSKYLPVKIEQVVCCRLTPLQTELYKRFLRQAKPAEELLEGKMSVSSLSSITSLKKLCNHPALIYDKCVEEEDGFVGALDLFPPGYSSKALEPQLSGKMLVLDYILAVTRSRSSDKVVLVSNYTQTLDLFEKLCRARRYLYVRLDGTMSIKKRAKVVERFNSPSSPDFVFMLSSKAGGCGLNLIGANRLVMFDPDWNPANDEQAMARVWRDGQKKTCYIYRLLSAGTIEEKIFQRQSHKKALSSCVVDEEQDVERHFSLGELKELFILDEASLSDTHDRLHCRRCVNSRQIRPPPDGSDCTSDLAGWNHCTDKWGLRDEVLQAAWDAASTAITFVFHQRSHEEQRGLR
* marks the source's active call; other numbers are inactive results; i = inactive; ? = inconclusive; . = no result given; + = active, no number.

SMILES | ABCB6 inh 2 | N-glyco inh | Myeloid diff MLP | Vif inh | RAD54 branch
CCN(CC)c1ccc(/C=N/N(c2ccccc2)c2ccccc2)c(O)c1 | 127.0 | -10.2 | i | -11.9 | -0.2
CCCCNC(=O)c1cc(-c2ccc(OC)cc2)on1 | 83.0 | -3.4 | i | 25.8 | 0.2
O=C(CCCn1c(=S)[nH]c2ccccc2c1=O)N1CCN(c2cccc(Cl)c2)CC1 | 99.0 | -5.2 | i | 107.2* | 2.0
Cc1nn(Cc2ccccc2)c(C)c1C(=O)N1CCN(CC(=O)Nc2ccc(F)cc2)CC1 | 100.0 | 1.3 | i | 3.3 | -0.6
COc1ccc2nc(C)cc(Nc3ccc(N4CCN(C)CC4)cc3)c2c1 | 99.0 | 66.6* | i | -9.9 | 97.6*
O=C(C[C@H]1CC[C@H]2[C@@H](COC[C@@H](O)CN2Cc2cc(F)ccc2F)O1)NCc1ccc(F)cc1 | . | . | . | . | 3.3
COc1cccc(N2CCN(C(=O)CCCCCNc3nc(=S)[nH]c4ccccc34)CC2)c1 | 102.0 | 2.8 | i | -19.2 | .
CCCN(C)C[C@@H]1Oc2cc(C#CC3CCCC3)ccc2S(=O)(=O)N([C@@H](C)CO)C[C@@H]1C | . | . | . | . | 4.1
C[C@@H]1CN([C@H](C)CO)C(=O)Cc2cc(NC(=O)CCC(F)(F)F)ccc2O[C@H]1CN(C)Cc1ccc(C(=O)O)cc1 | . | . | . | . | 10.9
O=C(C[C@H]1CC[C@@H]2[C@H](COC[C@@H](O)CN2S(=O)(=O)c2ccccc2)O1)N1CCOCC1 | . | . | . | . | -6.9
Cc1ccc(N(Cc2ccc(C(=O)NN=C3CCN(C)CC3)cc2)S(C)(=O)=O)cc1C | 91.0 | -0.4 | i | 64.1* | .
CC(C)NC(=O)Nc1ccc2c(c1)C(=O)N([C@@H](C)CO)C[C@H](C)[C@H](CN(C)C(=O)NC1CCCCC1)O2 | . | . | . | . | -1.3
O=C(COC(=O)c1cc(S(=O)(=O)N2CCOCC2)ccc1Cl)c1ccc[nH]1 | i | 1.6 | + | 7.8 | -1.7
O=C(NCc1ccccc1Cl)c1cccc2c1C(=O)c1ccc(-c3ccc(OC(F)(F)F)cc3)cc1S2(=O)=O | 98.0 | 304.1* | i | -0.8 | 4.6
Cc1ccc(S(=O)(=O)NCC[C@@H]2CC[C@@H](NC(=O)c3cccc(F)c3)[C@H](CO)O2)cc1 | . | . | . | . | 0.0
COc1cc(OC)cc(C(=O)NC(=S)Nc2ccc3c4c(cccc24)CC3)c1 | 126.0 | -0.4 | + | . | .
CCCCNc1nc(NCc2ccccc2)nc2ccccc12 | 95.0 | . | + | . | .
COc1ccc2nc(SCC(=O)Nc3ccccc3)[nH]c2c1 | 101.0 | 0.1 | i | -0.1 | .
COc1ccc(CN(C)C[C@H]2Oc3ccc(NS(=O)(=O)c4c(C)noc4C)cc3C(=O)N([C@H](C)CO)C[C@H]2C)cc1 | . | . | . | . | -6.5
O=C(NCc1ccccc1)c1ccc(Cl)c(NC2=NC3CS(=O)(=O)CC3S2)c1 (stereo unspecified) | 94.0 | -0.1 | i | 59.9* | 4.8
OC[C@@H]1[C@H](c2ccc(C#Cc3ccccc3)cc2)[C@H]2CN(Cc3cncnc3)CCCCN12 | . | . | . | . | -1.7
CCOc1ccc(N=C2NC(=O)S/C2=C\c2ccc(N(C)C)cc2)cc1 | 162.0 | -2.0 | + | 148.2* | 1.1
Cn1nc(C(=O)NNC(=O)CCc2ccccc2Cl)c2ccccc2c1=O | 99.0 | 2.5 | + | 2.5 | .
O=c1[nH]c(=O)c2nc3c4ccccc4c4ccccc4c3nc2[nH]1 | 104.0 | 95.9* | ? | 16.0 | .
Cc1ccc(OCc2ccc([N+](=O)[O-])cc2)c([N+](=O)[O-])n1 | 101.0 | -2.5 | i | 7.2 | 5.7
SMILES | ABCB6 inh 2 | N-glyco inh | Myeloid diff MLP | Vif inh | RAD54 branch
CN1CCN(C(=O)C[C@@H]2C[C@@H]3c4cc(NC(=O)Nc5ccc(C(F)(F)F)cc5)ccc4O[C@@H]3[C@H](CO)O2)CC1 | . | . | . | . | 6.2
CC(C)C#Cc1ccc2c(c1)O[C@@H](CN(C)C(=O)c1ccccn1)[C@@H](C)CN([C@@H](C)CO)S2(=O)=O | . | . | . | . | 5.3
Cn1nnnc1Sc1ncnc2scc(-c3ccc(F)cc3)c12 | 94.0 | -14.2 | . | 52.3* | -4.9
COc1ccccc1OCCOCCOc1ccc(C)cc1Br | 605.0 | 1.6 | + | -4.1 | .
CCOc1ccccc1C1C2=C(COC2=O)Nc2cc3c(cc21)OCO3 (stereo unspecified) | 112.0 | 14.5 | i | 80.7* | .
COc1nc(-c2ccccc2)nnc1-c1ccccc1 | 98.0 | 2.4 | i | 23.1 | .
O=C(Nc1ccc(N2CCCC2)c(Cl)c1)c1cccnc1 | 100.0 | -0.7 | i | -19.2 | 0.8
O=C(c1cc(COc2cccc3cccnc23)on1)N1CCC[C@H]1CO | 96.0 | 2.0 | i | 50.7* | -2.1
CCc1ccc(-c2cc(C(F)(F)F)n3nc(C(=O)Nc4c(C)nn(Cc5ccccc5C)c4C)cc3n2)s1 | 112.0 | -5.4 | + | 7.1 | .
